In PubChem BioAssay AID463229 (Broad Institute, 2010):
Among all 2,300 compounds or so, about 2,100 (91%) were called active.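 Rule for the calls: active = compounds raising the signal whose fitted half-maximal concentration is at or below their top tested dose (cut at about 25 µM in these data); inconclusive = flat fit at 30 to 70% activity, or a poor fit; inactive = the rest.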 The set was probably picked from earlier hits. The list is a sample of the results. Entries that show only a call come without a potency. Potency and affinity values are given separately.

Experiment: cytokine-free beta-cell viability effect – INS-1E rat cells, ATP luminescence, cherry pick, counter-screen for beta-cell apoptosis protection project, dose response (AID 463229)
Details: INS-1E rat beta cells, no cytokines, CellTiter-Glo ATP, 48 h; series mostly up to 26 µM

Row | SMILES | outcome
1 | CCOc1ccc(/C=N/Nc2ccc(Cl)nn2)c(O)c1 | inactive
2 | Cc1cc(C)nc(OC(=O)c2ccc(Cl)cc2Cl)n1 | inactive
3 | Cc1ccc(C(=O)O/N=C/c2c(N3CCOCC3)n(C)c3ccccc23)cc1 | inactive
4 | Cc1ccc2c(C)ccc(O)c2n1 | inactive
5 | CCCNC(=O)c1c(N)n(-c2cccc(OC)c2)c2nc3ccccc3nc12 | inactive
6 | CC(=O)Nc1ccc(C2=CC(=O)C[C@H](c3ccc4c(c3)OCO4)C2)cc1 | inactive
7 | FC(F)(F)c1ccccc1NC(=S)N1CCc2ccccc2C1 | inactive
8 | Fc1ccc(Oc2nc(-c3ccccn3)nc3ccccc23)cc1 | inactive
9 | O=C(CCCN1C(=O)/C(=C/c2ccccc2)SC1=S)NCCCn1ccnc1 | inactive
10 | O=[N+]([O-])c1ccc(/C=N/Nc2ccnc3cc(Cl)ccc23)o1 | inactive
11 | CC1(C(=O)OCC(=O)N2c3ccccc3Sc3ccccc32)CC1(Cl)Cl (stereo not drawn) | inactive
12 | Nc1ccc2nn(-c3cccc4ccccc34)nc2c1 | inactive
13 | CC(=O)Cc1cc(O)c2ccccc2c1OC(=O)c1ccc(Br)cc1 | inactive
14 | Cc1cc2cc(CN3C(=O)c4ccccc4C3=O)ccc2n1C | inactive
15 | Cc1ccc(NC(=O)c2c(-c3c(F)cccc3Cl)noc2C)cc1F | inactive
16 | O=C1/C(=N\S(=O)(=O)c2cccs2)C([n+]2ccc(CCCc3ccccc3)cc2)=C([O-])c2ccccc21 | inactive
17 | CC(C)(C)c1cc[n+](C2=C([O-])c3ccccc3C(=O)/C2=N\S(=O)(=O)c2ccccc2)cc1 | inactive
18 | Cc1ccccc1Nc1c(-c2ccccn2)nc2c(C)cccn12 | inactive
19 | COc1cc(NC2CCCCC2O)c2nc(-c3ccc(Cl)cc3)ccc2c1 (stereo not drawn) | inactive
20 | COc1ccc(NC(=O)CN(C)C(=O)/C=C/c2ccc(S(=O)(=O)N3CCCCCC3)cc2)cc1 | inactive
21 | CC(C)C[C@H]1CN=C(Nc2ccccc2)N1CCC(C)c1ccccc1 (stereo partly drawn) | inactive
22 | CCC(CC)C(=O)c1c[nH]c(C(=O)NCc2ccccn2)c1 | inactive
23 | O=C(Cc1ccc([N+](=O)[O-])cc1)Nc1cccnc1 | inactive

Row | SMILES | outcome
24 | Cc1ccc(C)c(NS(=O)(=O)c2ccc(OCC(=O)NCc3cccnc3)cc2)c1 | inactive
25 | C/C(=N\NC(N)=S)c1ccncc1 | inactive
26 | O=C(NNC(=O)c1ccccc1OCc1ccccc1)c1ccccc1O | inactive
27 | C/C(Cn1nnc([N+](=O)[O-])n1)=N\NC(=O)c1ccccc1Cl | inactive
28 | Clc1ccc(SCc2cc(N3CCOCC3)nc(-c3ccccn3)n2)cc1 | inactive
29 | CCN(CC)C(=O)C1CCCN(C(=S)Nc2cccc3ccccc23)C1 (stereo not drawn) | inactive
30 | CC(C)(C)C(=O)NC(Nc1cccc2cccnc12)C(Cl)(Cl)Cl (stereo not drawn) | inactive
31 | CCCOc1ccc2c3c(c(=O)oc2c1OCCC)CCCC3 | inactive
32 | COc1ccc(/C=N/N2CCN(Cc3ccccc3)CC2)cc1 | inactive
33 | C/C(=N\Nc1nc(C)cc(-c2ccccc2)n1)c1ccc(F)cc1 | inactive
34 | C/C(=N\Nc1nc(C)cc(-c2ccccc2)n1)c1ccccc1 | inactive
35 | C=CC[C@@H](CC(=O)N(CCO)Cc1ccccc1)C(=O)N[C@H](COC(=O)[C@@H](CC=C)CC(=O)OC(C)(C)C)c1ccccc1 | inactive
36 | Cc1cc(C)n(-c2nc(NC(C)(C)C)nc(NC(C)(C)C)n2)n1 | inactive
37 | NNC(=S)Nc1ccc(OC(F)(F)F)cc1 | inactive
38 | COC(=O)c1sccc1S(=O)(=O)Nc1ccc(N2CCCCC2)cc1 | inactive
39 | COc1ccc(NC(=O)N(C)C[C@H]2Oc3c(NS(=O)(=O)c4ccc(F)cc4)cccc3C(=O)N([C@H](C)CO)C[C@@H]2C)cc1 | inactive
40 | c1ccc(-c2nnc(CSc3ccc4c(c3)OCCO4)o2)cc1 | inactive
41 | Fc1cccc(Cl)c1-c1nnc2ccc3ccccc3n12 | inactive
42 | Nc1ccc(Nc2ccccc2)cc1 | inactive
43 | CCN(CC)S(=O)(=O)c1cccc(NC(=O)c2cc(-c3cccs3)nn2-c2ccccc2)c1 | inactive
44 | Cc1ccc(S(=O)(=O)Nc2ccc(C(OC(=O)c3ccccc3[N+](=O)[O-])(C(F)(F)F)C(F)(F)F)cc2)cc1 | inactive
45 | c1ccc(N2CCN(CC3CCCCC3)CC2)cc1 | inactive
46 | CCCCOC(=O)c1ccc(NC(c2ccc(C)cc2)P(=O)(OC)OC)cc1 (stereo not drawn) | inactive

Row | SMILES | outcome
47 | COc1ccc(C2CC(c3cccc(C)c3)n3nc(N)nc3N2)cc1 (stereo not drawn) | inactive
48 | Cc1ccc(C2CC(c3cccc(C)c3)n3nc(N)nc3N2)cc1 (stereo not drawn) | inactive
49 | CCOC(=O)CSc1nc2c(c(=O)[nH]1)C(C)(CC)Cc1ccccc1-2 (stereo not drawn) | inactive
50 | O=C(O)c1ccc(/C=C2\SC(=S)N(Nc3ccccc3)C2=O)cc1 | inactive
51 | CN1N=C(C(C)(C)C)CSC1=Nc1ccccc1 | inactive
52 | CC(=O)c1c(C)n(CC(=O)NCc2ccco2)c2ccccc12 | inactive
53 | Cc1ccc(N2C(=O)CSC2c2cccnc2)c(Cl)c1 (stereo not drawn) | inactive
54 | CN(C)c1ccc(NC(=S)NC23CC4CC(CC(C4)C2)C3)cc1 | inactive
55 | COc1ccccc1NS(=O)(=O)c1cccc(NC(=O)c2[nH]c(C)c(C(C)=O)c2C)c1 | inactive
56 | O=C(CC1CC2CCC1C2)NCCc1ccc(Cl)cc1 (stereo not drawn) | inactive
57 | CNC(=S)N(Cc1cccs1)Cc1cc2cc(OC)c(OC)cc2[nH]c1=O | inactive
58 | CCN(CC)c1ccc(N=Cc2ccccc2[N+](=O)[O-])cc1 | inactive
59 | CC1CC(=O)N(c2ccc(Br)cc2)C(=O)C1 | inactive
60 | Cn1cccc1/C=N/NC(=O)Cc1cccs1 | inactive
61 | CCOC(=O)c1sc(SC)c2c1CCC/C2=N/OC | inactive
62 | COc1cnc(-c2ccccn2)nc1N(C)c1ccccc1 | inactive
63 | O=C(CCCCC(=O)Nc1ccc(F)cc1F)Nc1ccc(F)cc1F | inactive
64 | C/C(=N\Nc1nc(-c2ccccn2)nc2ccccc12)c1ccc(F)cc1 | inactive
65 | O=C(c1ccc(F)c(S(=O)(=O)N2CCOCC2)c1)N1CCN(c2ccc(F)cc2)CC1 | inactive
66 | CC1=C(C(=O)OCCNC(=O)c2ccccc2O)C(c2ccccc2[N+](=O)[O-])C(C(=O)OCC2CCCO2)=C(C)N1 (stereo not drawn) | inactive
67 | COc1ccc(CN(C)C(=O)c2ccc(NS(=O)(=O)c3ccc(F)cc3)cc2)c(OC)c1OC | inactive
68 | CC[C@@H]1C/C=C\Cc2ccccc2[C@H](C(=O)C[C@@H](O)CC(C)=O)OC1=O | inactive
